Source: PubChem (several laboratories)
The list is not random: actives were taken first. Their share in the collection is about 1.1%.
Yp Topo-I inh – inhibitors of Yersinia pestis topoisomerase I. Y. pestis Topo-I cleavage product accumulation, plate reader. activity, % at 10 µM. hit rate 0.064% among 360,000. AID 504884; in the data active = activity above about 50%, passing the limit was not always enough
CCHF vOTU inh-1 – blocks the CCHF virus ovarian tumor domain protease; CCHFV vOTU protease, Pep-AMC fluorescence; inhibition, % at 11.5 µM; hit rate 0.55% among 370,000; AID 651958
RecA splice inh – Mtb RecA intein splicing inhibition. cell-free RecA intein splicing, fluorescence. inhibition, % (no concentration beside the values). hit rate 0.75% among 290,000; in the data active = inhibition above about 30%
Target sequence (P9WHJ3 whole entry, looked up, canonical isoform): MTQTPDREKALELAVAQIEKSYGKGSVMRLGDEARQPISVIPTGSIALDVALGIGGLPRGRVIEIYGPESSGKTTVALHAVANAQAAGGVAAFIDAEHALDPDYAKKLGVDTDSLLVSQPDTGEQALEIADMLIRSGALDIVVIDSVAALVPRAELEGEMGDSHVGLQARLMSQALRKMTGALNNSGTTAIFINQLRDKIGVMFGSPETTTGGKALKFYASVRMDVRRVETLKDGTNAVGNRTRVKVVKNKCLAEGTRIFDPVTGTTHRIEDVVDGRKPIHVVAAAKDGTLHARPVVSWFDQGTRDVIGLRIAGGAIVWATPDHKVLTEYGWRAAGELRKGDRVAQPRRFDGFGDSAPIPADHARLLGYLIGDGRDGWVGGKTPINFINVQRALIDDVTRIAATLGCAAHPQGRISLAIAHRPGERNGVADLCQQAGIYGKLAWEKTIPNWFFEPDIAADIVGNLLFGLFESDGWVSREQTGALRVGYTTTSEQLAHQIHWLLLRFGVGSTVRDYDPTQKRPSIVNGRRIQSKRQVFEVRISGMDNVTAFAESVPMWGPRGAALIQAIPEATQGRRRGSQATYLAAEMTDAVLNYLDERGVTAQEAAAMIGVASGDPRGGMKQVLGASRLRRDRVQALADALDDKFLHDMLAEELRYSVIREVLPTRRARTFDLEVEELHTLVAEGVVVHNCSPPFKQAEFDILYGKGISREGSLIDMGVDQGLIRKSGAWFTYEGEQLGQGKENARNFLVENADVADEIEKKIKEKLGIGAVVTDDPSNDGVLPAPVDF
BJeLR lethal – kills HRASV12-expressing BJeLR cells; inhibition, % (no concentration beside the values); hit rate 0.17% among 300,000; BJeLR (HRASV12) viability, CellTiter-Glo ATP luminescence, 48 h; in the data active = inhibition above about 50%
Mtb bLac sens – beta-lactam sensitization of Mtb H37Rv | M. tuberculosis H37Rv growth with meropenem, percent inhibition | inhibition, % at 25 µM | hit rate 0.27% among 330,000 | AID 434955; call rule not given here;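 note: growth measured after seven days incubation then overnight dye step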
BioA inh – blocks M. tuberculosis BioA enzyme activity; purified M. tuberculosis BioA enzyme, plate reader; inhibition, % at 9.99 µM; hit rate 0.096% among 360,000; AID 602481; in the data active = inhibition above about 40%
CCHF vOTU inh-2 – confirmation of CCHF virus vOTU protease inhibitors. shares compounds with CCHF vOTU inh-1. Recombinant CCHFV vOTU, Pep-AMC fluorescence. inhibition, % at 11.5 µM. hit rate 17% among 1,900. AID 686976
Numbers stand for hits; n = inactive; x = no result given. Cut-off read from the data, not from the text of the source, unless noted: active = inhibition above about 30%; inactive = the rest.

SMILES	Yp Topo-I inh	CCHF vOTU inh-1	RecA splice inh	BJeLR lethal	Mtb bLac sens	BioA inh	CCHF vOTU inh-2
O=C(O)c1cccc(NC(=S)N/N=C/c2ccccc2OCc2ccc(Br)cc2)c1	n	30	n	n	n	x	n
Cc1ccc(S(=O)(=O)N/N=C2/CC(c3ccccc3)Oc3ccccc32)cc1[N+](=O)[O-] (stereo unspecified)	n	38	n	n	n	n	n
CCOC(=O)c1sc(N(Cc2ccccc2)C(=O)COC(=O)c2ccccc2O)nc1C	n	n	n	n	n	x	x
C#CCNC(=O)C[C@@H]1C[C@@]2(C(=O)OC)CC(C)(C)CC=C2N(CCCCCCCC)C1=O	x	31	x	x	x	x	n
COc1cccc(C2=Nc3cccc4cccc(c34)N2)c1	n	30	n	n	n	n	n
O=C(Nc1c(-c2ccc3c(c2)OCO3)[nH][nH]c1=O)c1ccccc1	x	42	x	x	x	n	n
CCCCCCCCN1C(=O)[C@H](CC(=O)N2CCSCC2)C[C@@]2(C(=O)OCC)CCCC=C12	x	39	x	x	x	x	n
O=C(c1ccncc1)N1C[C@@H]2[C@H](c3ccccc31)[C@H](CO)N2C(=O)Nc1ccccc1Cl	x	x	x	x	x	n	x
CCCCCCCCN1C(=O)[C@H](CC(=O)NCc2ccc(C)o2)C[C@@]2(C(=O)OC)CC(C)(C)CC=C12	x	30	x	x	x	x	n
COc1ccc2[nH]c(=O)c(CN(CCO)S(=O)(=O)c3c(C)ccc4nsnc34)cc2c1	n	n	n	n	n	x	x
CC(=O)Nc1ccc(NC2=C/C(=N/S(=O)(=O)c3cccs3)c3ccccc3C2=O)cc1	n	110	x	n	n	x	97
O=C(COC(=O)c1cc2ccccc2cc1O)Nc1ccccc1F	n	31	x	x	n	n	n
Cc1ccc2c(c1)C(=O)C(=O)N2c1ccc(C(F)(F)F)cc1	n	30	x	x	n	n	n
O=[N+]([O-])c1ccc(N(CCO)CCO)c2c1no[n+]2[O-]	n	n	x	x	x	n	x
COc1ccc(-c2ccc([C@@H]3[C@@H](C#N)N(C(=O)c4cccnc4)[C@H]3CO)cc2)cc1	x	x	x	x	x	n	x
CN(C)C(=O)c1ccc(-c2ccc([C@H]3[C@@H](C#N)N(S(C)(=O)=O)[C@H]3CO)cc2)cc1	x	x	x	x	x	n	x
C[C@@H]1CCCCO[C@H](CN(C)C(=O)c2ccccc2)[C@@H](C)CN([C@H](C)CO)C(=O)c2cc(NC(=O)C3CCCCC3)ccc2O1	x	x	x	x	x	n	x
COc1ccc(-c2c[nH]c(=O)[nH]c2=O)cc1OC	n	n	n	n	n	n	x
CCOC(=O)C1=C(C)OC(=CC=Cc2ccccc2)C1=O	n	30	x	x	x	n	n
CCOC(=O)c1cc2c(ccn2C)n1CC(=O)N(Cc1ccccc1)c1ccccc1	n	55	n	n	n	x	n
CN(C)CCCNC(=O)C[C@@H]1CC[C@H](NS(=O)(=O)c2ccc(F)cc2)[C@H](CO)O1	x	x	x	x	x	n	x
Cc1ccc(-c2cc(-c3ccccc3)nc(Cl)n2)cc1	n	n	n	n	n	n	x
O=C1C2=C(c3ccccc31)[N+](=O)[C@@H]1CCCC[C@@H]1N2[O-]	n	74	x	n	n	n	n
COc1ccc(S(=O)(=O)n2nc(OC(=O)c3ccc(C)cc3)cc2N)cc1	n	35	n	n	n	n	n
Cc1ccc(NC2=C(Cl)C(=O)OC2OC(=O)c2ccc(C)cc2)cc1 (stereo unspecified)	n	n	n	n	n	x	x
SMILES	Yp Topo-I inh	CCHF vOTU inh-1	RecA splice inh	BJeLR lethal	Mtb bLac sens	BioA inh	CCHF vOTU inh-2
COCCNC(=O)c1c(N)n(CCC(C)C)c2nc3ccccc3nc12	n	n	n	n	n	n	x
CCCCc1c(-c2ccc(F)cc2F)ncn1CCc1ccccc1OC	x	40	x	x	x	x	n
N#CCCN(C(=O)Nc1ccc(Cl)cc1)c1ccccc1	n	n	n	n	n	n	x
COc1ccccc1NC(=O)COC(=O)c1cc2ccccc2cc1O	n	n	x	x	n	n	x
CC(=O)c1cccc(-c2ccnc3c2CC(C(=O)Nc2cccc(C(F)(F)F)c2)O3)c1 (stereo unspecified)	n	33	x	x	x	n	n
COC(=O)[C@@]12C[C@@H](CC(=O)NCCC(C)C)C(=O)N(CCc3ccc(OC)c(OC)c3)C1=CCC(C)(C)C2	x	30	x	x	x	x	n
CCCCCCCCN1C(=O)[C@H](CC(=O)N2CCOCC2)C[C@@]2(C(=O)OCC)CCCC=C12	x	n	x	x	x	x	x
O=C(Nc1ccc(Cl)cc1)N[C@@H]1CC[C@H](CCNC(=O)c2ccccc2F)O[C@H]1CO	x	x	x	x	x	n	x
C[C@H]1CN([C@@H](C)CO)S(=O)(=O)c2ccc(C3=CCCCC3)cc2O[C@H]1CN(C)C(=O)C1CCOCC1	x	x	x	x	x	n	x
CN1/C(=C\C=O)C(C)(C)c2ccccc21	n	n	n	n	n	x	x
COC1=C(Br)C(=O)c2nc(C)ccc2C1=O	n	115	x	x	x	n	83
Cc1ccc(C)c(/C(O)=C2\C(=O)C(=O)N(CCCN3CCOCC3)C2c2cccnc2)c1 (stereo unspecified)	n	46	n	n	x	x	n
C#CC(=O)N(c1ccc(OC)cc1OC)C(C(=O)NC1CCCC1)c1cccs1 (stereo unspecified)	n	n	x	n	n	x	x
CN(Cc1ccco1)C(=O)c1cccc(S(=O)(=O)N2CCN(Cc3ccccc3)CC2)c1	n	34	x	x	x	n	n
O=C(/C=C/c1ccc([N+](=O)[O-])s1)N1CCCC1	n	n	n	n	n	x	x
COCC(=O)Nc1ccc2c(c1)[C@H]1C[C@H](CC(=O)NCCN3CCCCC3)O[C@@H](CO)[C@H]1O2	x	x	x	x	x	n	x
C[C@@H]1CN([C@H](C)CO)C(=O)c2cc(Br)cnc2O[C@H]1CN(C)C(=O)c1ccccc1	n	34	x	x	x	n	n
CCCCCCCCN1C(=O)[C@H](CC(=O)NCC2CCCCC2)C[C@@]2(C(=O)OCC)CCCC=C12	x	n	x	x	x	x	x
COC(=O)c1ccc(CSc2ncnc3c2sc2nc(N4CCOCC4)c4c(c23)CCCC4)o1	n	n	n	n	n	n	x
Cc1cc(C)nc(SCC(=O)N(C)CC(=O)Nc2c(Cl)cccc2Cl)n1	n	34	n	n	n	n	n
O=C(Cn1ncc2c3ccccc3n(Cc3ccc(F)cc3)c2c1=O)N1CCN(c2ncccn2)CC1	n	34	n	n	n	n	n
C[C@@H]1CN([C@@H](C)CO)S(=O)(=O)c2ccc(-c3ccncc3)cc2O[C@@H]1CN(C)C(=O)CN(C)C	x	x	x	x	x	n	x
Oc1ccc(NCc2ccccc2OCc2ccccc2)cc1	n	51	n	n	n	x	n
